# Assay results: article PMC7862700, “An all-to-all approach to the identification of sequence-specific readers for epigenetic DNA modifications on cytosine”
# Assays:
# Assay in all cases: DAPPL (digital affinity profiling via proximity ligation, sequencing); 10 mM Tris-HCl pH 7.5, 50 mM NaCl, 1 mM DTT, 4% glycerol, room temperature, 30 min; GST-TFs on glutathione beads, 16-mer random dsDNA library, 0.1% formaldehyde crosslink after washing; high values mean tight binding
# [1] = target: T1, FLI1 (Homo sapiens, UniProt Q01543 1-452); details: protein: recombinant; tags: N-terminal GST; dsDNA, one strand shown
# T1 sequence: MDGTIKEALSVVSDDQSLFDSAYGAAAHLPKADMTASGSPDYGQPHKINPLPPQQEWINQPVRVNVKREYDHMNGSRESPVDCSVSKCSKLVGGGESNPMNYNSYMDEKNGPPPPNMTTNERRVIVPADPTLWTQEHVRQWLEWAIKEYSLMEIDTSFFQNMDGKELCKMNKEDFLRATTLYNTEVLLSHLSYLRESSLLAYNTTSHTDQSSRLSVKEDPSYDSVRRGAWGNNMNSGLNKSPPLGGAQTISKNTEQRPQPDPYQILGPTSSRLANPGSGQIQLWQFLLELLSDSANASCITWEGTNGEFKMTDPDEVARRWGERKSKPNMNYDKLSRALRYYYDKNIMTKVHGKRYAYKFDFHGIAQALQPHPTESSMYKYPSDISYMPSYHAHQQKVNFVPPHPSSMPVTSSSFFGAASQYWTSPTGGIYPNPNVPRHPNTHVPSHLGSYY
# Procedure, shortened: (§1)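 GST fusions of human transcription factors were expressed in yeast and captured with glutathione beads. Once given DNA barcodes and pooled alongside a tag-only sample, they were incubated for 30 min at room temperature with 200 nmole of a random double-stranded 16-mer DNA library in Tris/NaCl/DTT/glycerol buffer, then washed, crosslinked (0.1% formaldehyde), proximity-ligated, PCR-amplified and sequenced on an Illumina NextSeq500. The binding signal of each hexamer is its read frequency for a factor divided by its frequency for the tag-only sample.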
# [2] = target: T2, ELK1 (Homo sapiens, UniProt P19419 1-428); details: protein: recombinant; tags: N-terminal GST; dsDNA, one strand shown
# T2 sequence: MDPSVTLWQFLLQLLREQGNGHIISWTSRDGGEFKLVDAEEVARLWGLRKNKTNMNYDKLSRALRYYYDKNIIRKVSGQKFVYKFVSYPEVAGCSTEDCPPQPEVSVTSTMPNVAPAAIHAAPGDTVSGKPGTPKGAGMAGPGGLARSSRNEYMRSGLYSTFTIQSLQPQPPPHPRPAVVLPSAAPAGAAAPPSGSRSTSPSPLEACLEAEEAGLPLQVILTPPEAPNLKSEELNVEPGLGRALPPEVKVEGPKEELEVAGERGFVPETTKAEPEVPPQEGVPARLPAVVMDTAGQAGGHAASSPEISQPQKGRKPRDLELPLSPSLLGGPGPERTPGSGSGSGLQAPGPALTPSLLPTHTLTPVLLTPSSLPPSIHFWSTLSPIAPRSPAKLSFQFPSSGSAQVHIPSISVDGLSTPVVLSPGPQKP
# Procedure, shortened: as §1
# [3] = target: T3, GABPA (Homo sapiens, UniProt Q06546 1-454); details: protein: recombinant; tags: N-terminal GST; dsDNA, one strand shown
# T3 sequence: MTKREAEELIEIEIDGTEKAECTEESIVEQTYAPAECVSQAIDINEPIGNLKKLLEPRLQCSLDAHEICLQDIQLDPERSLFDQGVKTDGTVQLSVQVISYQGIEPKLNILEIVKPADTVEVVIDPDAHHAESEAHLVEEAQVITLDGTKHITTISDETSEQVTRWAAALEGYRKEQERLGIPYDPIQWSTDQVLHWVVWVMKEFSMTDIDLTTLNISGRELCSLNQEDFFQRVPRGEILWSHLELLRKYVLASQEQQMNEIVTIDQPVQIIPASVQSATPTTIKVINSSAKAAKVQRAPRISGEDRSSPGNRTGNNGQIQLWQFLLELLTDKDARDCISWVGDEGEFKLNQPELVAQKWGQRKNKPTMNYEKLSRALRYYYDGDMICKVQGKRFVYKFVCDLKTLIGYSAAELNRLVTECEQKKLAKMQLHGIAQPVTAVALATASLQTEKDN
# Procedure, shortened: as §1
# [4] = target: T4, ERG (Homo sapiens, UniProt P11308 1-479); details: protein: recombinant; tags: N-terminal GST; dsDNA, one strand shown
# T4 sequence: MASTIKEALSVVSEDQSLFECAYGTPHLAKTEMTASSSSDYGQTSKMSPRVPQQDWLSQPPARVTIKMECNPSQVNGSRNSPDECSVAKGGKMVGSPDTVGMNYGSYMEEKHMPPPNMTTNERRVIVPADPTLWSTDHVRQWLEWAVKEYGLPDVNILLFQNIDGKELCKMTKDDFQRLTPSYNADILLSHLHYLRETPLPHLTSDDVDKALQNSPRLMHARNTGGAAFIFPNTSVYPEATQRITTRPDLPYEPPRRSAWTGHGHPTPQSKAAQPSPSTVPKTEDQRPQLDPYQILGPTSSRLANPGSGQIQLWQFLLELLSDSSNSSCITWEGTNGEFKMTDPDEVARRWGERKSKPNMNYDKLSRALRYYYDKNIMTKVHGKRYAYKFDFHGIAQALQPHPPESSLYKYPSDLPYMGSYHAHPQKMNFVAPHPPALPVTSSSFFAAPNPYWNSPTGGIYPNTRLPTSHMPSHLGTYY
# Procedure, shortened: as §1
# [5] = target: ELF1 (Homo sapiens, UniProt P32519 1-619); details: protein: recombinant; tags: N-terminal GST; dsDNA, one strand shown
# Chain of ELF1 (P32519 whole entry): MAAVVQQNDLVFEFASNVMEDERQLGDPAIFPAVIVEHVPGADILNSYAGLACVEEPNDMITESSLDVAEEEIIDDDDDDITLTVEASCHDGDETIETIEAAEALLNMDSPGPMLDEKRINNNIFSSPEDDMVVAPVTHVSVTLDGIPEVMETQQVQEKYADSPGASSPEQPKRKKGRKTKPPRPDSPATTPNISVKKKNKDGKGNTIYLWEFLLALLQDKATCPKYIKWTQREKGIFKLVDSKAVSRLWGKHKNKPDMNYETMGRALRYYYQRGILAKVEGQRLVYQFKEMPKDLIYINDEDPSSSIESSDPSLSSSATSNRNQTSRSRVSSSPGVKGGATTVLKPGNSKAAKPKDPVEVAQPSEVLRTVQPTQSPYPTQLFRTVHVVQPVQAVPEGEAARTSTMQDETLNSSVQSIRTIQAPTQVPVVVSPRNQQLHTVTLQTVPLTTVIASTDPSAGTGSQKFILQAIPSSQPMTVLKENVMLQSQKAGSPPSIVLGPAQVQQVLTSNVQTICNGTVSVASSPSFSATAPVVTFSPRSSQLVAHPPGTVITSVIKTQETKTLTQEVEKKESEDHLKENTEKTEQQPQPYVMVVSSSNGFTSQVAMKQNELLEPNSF
# Procedure, shortened: as §1
# [6] = target: T5, EHF (Homo sapiens, UniProt Q9NZC4 1-300); details: protein: recombinant; tags: N-terminal GST; dsDNA, one strand shown
# T5 sequence: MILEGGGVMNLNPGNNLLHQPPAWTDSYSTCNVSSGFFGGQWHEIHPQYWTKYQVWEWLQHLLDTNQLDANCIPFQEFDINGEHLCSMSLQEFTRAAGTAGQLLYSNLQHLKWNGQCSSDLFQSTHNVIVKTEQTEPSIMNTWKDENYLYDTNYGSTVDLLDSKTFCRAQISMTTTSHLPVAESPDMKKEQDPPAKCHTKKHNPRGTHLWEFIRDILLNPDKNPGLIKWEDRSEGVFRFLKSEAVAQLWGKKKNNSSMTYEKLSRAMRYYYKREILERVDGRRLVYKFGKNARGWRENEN
# Procedure, shortened: as §1
# [7] = target: SPI1 (Homo sapiens, UniProt P17947 1-270); details: protein: recombinant; tags: N-terminal GST; dsDNA, one strand shown
# Procedure, shortened: as §1
# [8] = target: SPIB (Homo sapiens, UniProt Q01892 1-262); details: protein: recombinant; tags: N-terminal GST; dsDNA, one strand shown
# Chain of SPIB (Q01892 whole entry): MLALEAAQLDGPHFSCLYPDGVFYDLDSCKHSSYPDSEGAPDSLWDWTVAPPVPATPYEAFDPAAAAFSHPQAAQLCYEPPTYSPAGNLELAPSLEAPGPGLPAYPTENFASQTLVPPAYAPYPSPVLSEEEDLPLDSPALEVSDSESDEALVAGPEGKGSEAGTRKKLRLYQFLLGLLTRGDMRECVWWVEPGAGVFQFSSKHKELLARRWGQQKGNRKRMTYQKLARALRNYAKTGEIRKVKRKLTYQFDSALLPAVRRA
# Procedure, shortened: as §1
# [9] = target: T6, ELK3 (Homo sapiens, UniProt P41970 1-407); details: protein: recombinant; tags: N-terminal GST; dsDNA, one strand shown
# T6 sequence: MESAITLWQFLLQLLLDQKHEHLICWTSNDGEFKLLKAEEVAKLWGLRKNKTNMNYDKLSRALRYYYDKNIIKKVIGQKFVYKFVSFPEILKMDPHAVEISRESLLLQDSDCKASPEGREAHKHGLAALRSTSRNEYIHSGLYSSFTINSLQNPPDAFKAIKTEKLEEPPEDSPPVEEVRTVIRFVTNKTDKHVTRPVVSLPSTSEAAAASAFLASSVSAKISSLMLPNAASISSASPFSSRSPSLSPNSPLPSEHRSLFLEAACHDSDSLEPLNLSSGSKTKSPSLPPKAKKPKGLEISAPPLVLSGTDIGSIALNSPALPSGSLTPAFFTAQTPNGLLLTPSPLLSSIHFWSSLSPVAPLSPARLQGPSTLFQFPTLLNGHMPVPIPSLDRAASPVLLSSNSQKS
# Procedure, shortened: as §1
# [10] = target: T7, FEV (Homo sapiens, UniProt Q99581 1-238); details: protein: recombinant; tags: N-terminal GST; dsDNA, one strand shown
# T7 sequence: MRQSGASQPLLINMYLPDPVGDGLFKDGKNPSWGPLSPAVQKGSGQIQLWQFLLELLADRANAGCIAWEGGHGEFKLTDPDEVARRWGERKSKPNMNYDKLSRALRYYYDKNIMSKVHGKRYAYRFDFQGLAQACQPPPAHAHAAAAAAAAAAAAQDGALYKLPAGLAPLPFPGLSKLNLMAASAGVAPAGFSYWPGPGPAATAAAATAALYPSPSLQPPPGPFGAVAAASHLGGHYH
# Procedure, shortened: as §1
# [11] = target: ETV5 (Homo sapiens, UniProt P41161 1-510); details: protein: recombinant; tags: N-terminal GST; dsDNA, one strand shown
# Chain of ETV5 (P41161 whole entry): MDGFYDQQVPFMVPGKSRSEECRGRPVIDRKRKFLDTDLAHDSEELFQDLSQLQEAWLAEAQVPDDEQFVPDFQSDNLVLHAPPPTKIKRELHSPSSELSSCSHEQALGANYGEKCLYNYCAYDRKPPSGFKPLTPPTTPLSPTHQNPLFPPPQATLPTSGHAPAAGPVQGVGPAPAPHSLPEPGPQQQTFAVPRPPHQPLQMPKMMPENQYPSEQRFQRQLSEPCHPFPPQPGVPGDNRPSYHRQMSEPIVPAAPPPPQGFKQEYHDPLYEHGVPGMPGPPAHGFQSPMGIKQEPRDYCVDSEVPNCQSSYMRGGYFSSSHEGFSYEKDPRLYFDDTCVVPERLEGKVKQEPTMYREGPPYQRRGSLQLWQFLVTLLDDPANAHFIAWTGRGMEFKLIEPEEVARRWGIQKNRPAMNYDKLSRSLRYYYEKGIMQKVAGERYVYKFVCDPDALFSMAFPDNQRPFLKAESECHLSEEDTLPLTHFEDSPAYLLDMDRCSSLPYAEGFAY
# Procedure, shortened: as §1
# [12] = target: HSF1 (Homo sapiens, UniProt Q00613 1-529); details: protein: recombinant; tags: N-terminal GST; chain copies: 3; dsDNA, one strand shown
# Chain of HSF1 (Q00613 whole entry): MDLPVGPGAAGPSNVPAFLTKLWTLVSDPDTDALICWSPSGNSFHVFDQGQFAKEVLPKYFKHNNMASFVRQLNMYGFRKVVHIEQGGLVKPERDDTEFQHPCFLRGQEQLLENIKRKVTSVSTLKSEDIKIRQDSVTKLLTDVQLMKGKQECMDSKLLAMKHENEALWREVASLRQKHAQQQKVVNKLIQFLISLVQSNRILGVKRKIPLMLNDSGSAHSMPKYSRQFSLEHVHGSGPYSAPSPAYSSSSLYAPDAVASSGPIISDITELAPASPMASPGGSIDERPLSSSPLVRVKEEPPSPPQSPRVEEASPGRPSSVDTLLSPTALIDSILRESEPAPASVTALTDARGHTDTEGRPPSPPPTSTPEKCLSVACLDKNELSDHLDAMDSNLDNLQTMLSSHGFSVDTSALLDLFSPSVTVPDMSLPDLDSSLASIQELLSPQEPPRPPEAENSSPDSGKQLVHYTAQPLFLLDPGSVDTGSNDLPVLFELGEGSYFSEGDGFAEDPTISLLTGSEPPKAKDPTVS
# Procedure, shortened: as §1
# [13] = target: T8, SPIC (Homo sapiens, UniProt Q8N5J4 1-248); details: protein: recombinant; tags: N-terminal GST; dsDNA, one strand shown
# T8 sequence: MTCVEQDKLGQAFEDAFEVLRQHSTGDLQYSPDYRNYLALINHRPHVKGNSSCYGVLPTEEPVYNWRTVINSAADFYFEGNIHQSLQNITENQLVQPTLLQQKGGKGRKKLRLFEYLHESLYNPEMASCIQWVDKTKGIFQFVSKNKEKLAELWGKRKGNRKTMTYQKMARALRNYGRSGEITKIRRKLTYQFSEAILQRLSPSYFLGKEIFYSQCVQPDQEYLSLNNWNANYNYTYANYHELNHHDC
# Procedure, shortened: as §1
# [14] = target: ELF4 (Homo sapiens, UniProt Q99607 1-663); details: protein: recombinant; tags: N-terminal GST; dsDNA, one strand shown
# Chain of ELF4 (Q99607 whole entry): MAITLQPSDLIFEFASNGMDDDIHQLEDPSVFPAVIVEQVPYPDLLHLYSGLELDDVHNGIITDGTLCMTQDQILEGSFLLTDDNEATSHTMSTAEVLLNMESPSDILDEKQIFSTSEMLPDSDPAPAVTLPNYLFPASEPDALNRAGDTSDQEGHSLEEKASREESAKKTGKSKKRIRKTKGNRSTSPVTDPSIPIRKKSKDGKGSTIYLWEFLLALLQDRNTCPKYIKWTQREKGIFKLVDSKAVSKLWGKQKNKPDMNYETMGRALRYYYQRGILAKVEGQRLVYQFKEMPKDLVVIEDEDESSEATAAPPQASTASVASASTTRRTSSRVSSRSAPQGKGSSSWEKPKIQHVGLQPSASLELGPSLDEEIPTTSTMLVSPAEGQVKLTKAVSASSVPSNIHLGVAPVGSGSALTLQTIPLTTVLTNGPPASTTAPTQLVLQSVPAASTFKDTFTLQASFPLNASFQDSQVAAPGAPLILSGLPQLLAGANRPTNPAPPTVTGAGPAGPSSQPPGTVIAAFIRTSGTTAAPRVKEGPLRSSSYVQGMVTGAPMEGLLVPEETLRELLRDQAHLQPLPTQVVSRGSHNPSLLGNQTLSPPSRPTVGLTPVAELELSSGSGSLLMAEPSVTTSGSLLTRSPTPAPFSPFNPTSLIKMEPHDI
# Procedure, shortened: as §1
# [15] = target: T9, ELK4 (Homo sapiens, UniProt P28324-2 1-405); details: protein: recombinant; tags: N-terminal GST; dsDNA, one strand shown
# T9 sequence: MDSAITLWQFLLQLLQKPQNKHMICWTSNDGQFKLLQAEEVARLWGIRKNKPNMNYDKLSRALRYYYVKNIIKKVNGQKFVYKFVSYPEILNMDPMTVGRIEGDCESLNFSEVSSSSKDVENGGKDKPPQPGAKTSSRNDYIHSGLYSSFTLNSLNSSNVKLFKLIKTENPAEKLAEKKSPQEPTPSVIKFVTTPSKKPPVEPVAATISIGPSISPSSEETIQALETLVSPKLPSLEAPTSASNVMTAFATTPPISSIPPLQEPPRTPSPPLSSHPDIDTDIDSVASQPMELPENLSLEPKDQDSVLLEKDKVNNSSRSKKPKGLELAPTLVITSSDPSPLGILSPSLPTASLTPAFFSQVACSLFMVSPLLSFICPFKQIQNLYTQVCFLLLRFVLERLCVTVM
# Procedure, shortened: as §1
# [16] = target: T10, ETV2 (Homo sapiens, UniProt O00321 1-342); details: protein: recombinant; tags: N-terminal GST; dsDNA, one strand shown
# T10 sequence: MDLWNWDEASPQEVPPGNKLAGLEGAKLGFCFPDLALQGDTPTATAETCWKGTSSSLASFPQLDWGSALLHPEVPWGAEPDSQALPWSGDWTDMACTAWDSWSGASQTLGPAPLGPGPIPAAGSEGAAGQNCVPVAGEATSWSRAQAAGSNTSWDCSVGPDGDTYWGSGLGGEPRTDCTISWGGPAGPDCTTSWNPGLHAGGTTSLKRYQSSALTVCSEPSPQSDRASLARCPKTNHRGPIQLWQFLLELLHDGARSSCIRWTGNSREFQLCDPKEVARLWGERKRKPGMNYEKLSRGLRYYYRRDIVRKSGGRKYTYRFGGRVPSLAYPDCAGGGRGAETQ
# Procedure, shortened: as §1
# [17] = target: T11, ELF3 (Homo sapiens, UniProt P78545 1-371); details: protein: recombinant; tags: N-terminal GST; dsDNA, one strand shown
# T11 sequence: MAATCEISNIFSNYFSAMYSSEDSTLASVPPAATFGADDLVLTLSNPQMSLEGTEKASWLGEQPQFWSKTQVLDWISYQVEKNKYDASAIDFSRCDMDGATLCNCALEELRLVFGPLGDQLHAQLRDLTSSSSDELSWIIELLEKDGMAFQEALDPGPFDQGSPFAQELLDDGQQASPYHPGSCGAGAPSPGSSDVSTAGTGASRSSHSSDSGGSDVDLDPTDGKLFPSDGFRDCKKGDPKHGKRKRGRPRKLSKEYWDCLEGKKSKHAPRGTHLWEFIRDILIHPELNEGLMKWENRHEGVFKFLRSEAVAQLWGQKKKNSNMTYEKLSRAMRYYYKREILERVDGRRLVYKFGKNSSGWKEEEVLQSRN
# Procedure, shortened: as §1
# [18] = target: CRX (Homo sapiens, UniProt O43186 1-299); details: protein: recombinant; tags: N-terminal GST; dsDNA, one strand shown
# Chain of CRX (O43186 whole entry): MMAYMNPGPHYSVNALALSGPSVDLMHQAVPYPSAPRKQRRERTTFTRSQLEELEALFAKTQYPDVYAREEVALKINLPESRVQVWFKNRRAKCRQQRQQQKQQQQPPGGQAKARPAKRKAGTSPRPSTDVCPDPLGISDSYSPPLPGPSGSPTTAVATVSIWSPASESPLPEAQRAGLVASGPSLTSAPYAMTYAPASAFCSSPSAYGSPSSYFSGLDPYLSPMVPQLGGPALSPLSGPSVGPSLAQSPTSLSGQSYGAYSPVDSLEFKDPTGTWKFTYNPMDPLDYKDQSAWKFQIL
# Procedure, shortened: as §1
# [19] = target: ETV1 (Homo sapiens, UniProt P50549 1-477); details: protein: recombinant; tags: N-terminal GST; dsDNA, one strand shown
# Chain of ETV1 (P50549 whole entry): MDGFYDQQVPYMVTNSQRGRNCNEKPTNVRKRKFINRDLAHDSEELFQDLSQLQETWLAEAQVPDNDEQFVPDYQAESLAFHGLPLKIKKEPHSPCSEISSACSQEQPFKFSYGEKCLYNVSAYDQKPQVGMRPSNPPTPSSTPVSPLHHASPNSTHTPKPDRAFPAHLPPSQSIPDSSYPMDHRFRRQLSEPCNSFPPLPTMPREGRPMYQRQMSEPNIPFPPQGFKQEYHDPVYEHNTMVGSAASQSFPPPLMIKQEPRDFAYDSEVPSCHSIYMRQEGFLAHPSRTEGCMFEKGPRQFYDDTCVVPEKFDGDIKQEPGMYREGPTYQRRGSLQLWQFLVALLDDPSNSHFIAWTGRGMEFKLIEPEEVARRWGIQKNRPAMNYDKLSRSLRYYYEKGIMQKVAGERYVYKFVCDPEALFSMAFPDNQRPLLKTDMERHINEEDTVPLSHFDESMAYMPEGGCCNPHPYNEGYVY
# Procedure, shortened: as §1
sequence,measurement,setting,value
TGGCTC,binding signal,[1],"1.4 fold enrichment (6-mer frequency, TF over GST control)"
same,binding signal,[2],"1.43 fold enrichment (6-mer frequency, TF over GST control)"
same,binding signal,[3],"1.47 fold enrichment (6-mer frequency, TF over GST control)"
same,binding signal,[4],"1.43 fold enrichment (6-mer frequency, TF over GST control)"
same,binding signal,[5],"1.46 fold enrichment (6-mer frequency, TF over GST control)"
same,binding signal,[6],"1.34 fold enrichment (6-mer frequency, TF over GST control)"
same,binding signal,[7],"1.16 fold enrichment (6-mer frequency, TF over GST control)"
same,binding signal,[8],"1.39 fold enrichment (6-mer frequency, TF over GST control)"
same,binding signal,[9],"1.3 fold enrichment (6-mer frequency, TF over GST control)"
same,binding signal,[10],"1.39 fold enrichment (6-mer frequency, TF over GST control)"
same,binding signal,[11],"1.3 fold enrichment (6-mer frequency, TF over GST control)"
same,binding signal,[12],"1.36 fold enrichment (6-mer frequency, TF over GST control)"
same,binding signal,[13],"1.46 fold enrichment (6-mer frequency, TF over GST control)"
same,binding signal,[14],"1.35 fold enrichment (6-mer frequency, TF over GST control)"
same,binding signal,[15],"1.5 fold enrichment (6-mer frequency, TF over GST control)"
same,binding signal,[16],"1.61 fold enrichment (6-mer frequency, TF over GST control)"
same,binding signal,[17],"1.44 fold enrichment (6-mer frequency, TF over GST control)"
same,binding signal,[18],"1.3 fold enrichment (6-mer frequency, TF over GST control)"
same,binding signal,[19],"1.42 fold enrichment (6-mer frequency, TF over GST control)"
